Source: PubChem BioAssay (National Center for Advancing Translational Sciences (NCATS))
LmPK inh: qHTS Assay for Inhibitors of Leishmania Mexicana Pyruvate Kinase (LmPK); Q27686; purified LmPK, Kinase-Glo ATP luminescence, 1 h; Potency, µM (doses to about 57.5 µM), inactives show top-dose activity change, negative = inhibition, actives largely listed as inhibitors; 290,000 compounds, 0.37% hits; note: potency is the fitted concentration of half-maximal effect; % is set by controls: 0 for no effect and ±100 for the full control effect
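qHTS format; LmPK 0.1 nM; substrates PEP 0.5 mM and ADP 0.1 mM. One-hour room-temperature incubation, then coupled luciferase luminescence; 0.5 nM enzyme wells mark activation.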
FBPA Giardia inh: qHTS Assay for Inhibitors of Fructose-1,6-bisphosphate Aldolase from Giardia Lamblia; A8B2U2; purified Giardia FBPA; Potency, µM (top dose mostly 59.6 µM), inactives show at the highest dose activity, negative = inhibition, most hits filed as inhibitors; 290,000 compounds, 0.71% hits; note: potency is the fitted concentration of half-maximal effect; % is set by controls: 0 for no effect and ±100 for the full control effect; nearly all actives have a fitted effect of over 55% in size
Target sequence (A8B2U2 whole entry, looked up): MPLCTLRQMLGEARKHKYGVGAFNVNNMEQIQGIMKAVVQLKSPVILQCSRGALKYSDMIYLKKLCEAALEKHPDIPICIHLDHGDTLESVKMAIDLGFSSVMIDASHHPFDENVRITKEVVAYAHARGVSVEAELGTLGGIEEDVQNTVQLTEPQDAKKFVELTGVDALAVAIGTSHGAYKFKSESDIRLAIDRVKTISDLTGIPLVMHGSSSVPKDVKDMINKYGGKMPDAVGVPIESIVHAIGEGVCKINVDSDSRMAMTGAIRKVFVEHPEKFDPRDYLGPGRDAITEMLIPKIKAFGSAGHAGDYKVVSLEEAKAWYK
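Giardia FBPA (40 nM reagent) was preincubated 10 min at RT with compound (up to 57.5 uM final), then substrate plus GAPDH/TPI/NAD/arsenate coupling system with diaphorase/resazurin was added; resorufin fluorescence (525/598 nm) was read after 20 min.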
Shiga inhibitor: A qHTS for Small Molecule Inhibitors of Shiga Toxin; Vero cells, Shiga toxin protein synthesis inhibition reporter; inhibition, % at 38.7 µM; 290,000 compounds, 9.2% hits; in the data active = inhibition mostly above about 28%, no sharp cut-off; inactive = mostly below about 43%; note: 0% is about no effect
NS1 function inh: qHTS Assay for Inhibitors of Influenza NS1 Protein Function | Potency, µM (doses to about 46.1 µM), for the others: top-dose activity, positive = more growth | 270,000 compounds, 0.4% hits | AID 2326, 2010; calls by dose curve; note: potency is the fitted concentration of half-maximal effect; actives are rising curves; nearly all actives have a fitted effect of over 50% in size
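Compounds were scored for reversing the slow growth caused by influenza A NS1 in S. cerevisiae, measured by optical density at 600 nm. Assay medium contained 2% galactose at pH 6.0; NS1-free yeast of the same strain were the positive control.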
CHX counter: Cycloheximide Counterscreen for Small Molecule Inhibitors of Shiga Toxin | cell reporter, cycloheximide protein synthesis inhibition counterscreen | 300,000 compounds, 12% hits | max response, %; in the data active = max response mostly above about 13%, no sharp cut-off; inactive = mostly below about 14%; note: read at 38.3 µM for the half of the compounds with a filed dose; 0% is about no effect
LmPK inh confirm: Confirmation Assay for Inhibitors of Leishmania Mexicana Pyruvate Kinase (LmPK) | shares compounds with LmPK inh | AID 2559, 2010 | purified LmPK, Kinase-Glo ATP luminescence, 1 h | 150 compounds, 40% hits | Potency, µM (series often up to 57.5 µM), without a hit: top-dose activity change, negative = inhibition, most hits filed as inhibitors;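 active = compounds giving a full or partial concentration-response curve, as inhibitors or activators; inconclusive = weak, top-dose-only or unclear curve responses; inactive = no response at any tested dose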
An asterisk follows results filed as active; ? = inconclusive; / = no result shown. Most compounds without a hit are left out; they make up all but 14% or so of the library. Unless noted, calls come from the whole dose curve; as a rule, active = well fitted curve in the direction sought with a large enough effect; inconclusive = small, poorly fitted or top-dose-only effect, or another doubt; inactive = no such curve, though single readings can be large; an effect the other way counts as inactive or inconclusive.

SMILES | LmPK inh | FBPA Giardia inh | Shiga inhibitor | NS1 function inh | CHX counter | LmPK inh confirm
COc1c(C)cc(Br)cc1C(=O)Nc1ccc(S(N)(=O)=O)cc1 | 8% | 9% | 21 | / | 9 | /
O=C(Nc1cccnc1)Nc1ccc(Cl)cc1Cl | 0% | 1% | 34 | -6% | 15 | /
Cc1cc(C)c2cc(C#N)c(NCCOC(=O)c3ccccc3C)nc2c1 | 0% | -7% | -14 | -6% | 1 | 2%
O=C(O)c1ccc(-c2nnn(Cc3ccccc3F)n2)cc1 | -1% | 23% | 19 | -41% | -2 | /
Cc1ccc(C(=O)N2c3ccccc3CC2C)o1 (centres undefined) | 6.3µM* | 2% | 92* | -8% | 39* | ?
CCOc1ccc(C(=O)Nc2cc(NC(=O)c3ccc(OCC)c(Cl)c3)cc(C(=O)O)c2)cc1Cl | 0% | 8% | -3 | 2% | -3 | /
O=C(Nc1nc2ccc(S(=O)(=O)N3CCCC3)cc2s1)c1ccco1 | 1% | 19% | -1 | 17% | 15 | /
c1ccc(C2=NNC(=NC3CC3)SC2)cc1 | 4.5µM* | -24% | 32 | -5% | 15* | 15µM*
O=C(COC(=O)CCC(=O)c1ccc(F)cc1)Nc1ccc(F)cc1F | 2.2µM* | 2% | -5 | / | 9 | -8%
O=C(Nc1sc2c(c1CN1CCOCC1)CCC2)c1ccc(F)cc1 | -3% | 1% | 28 | 19% | -2 | /
Cc1ccc(-c2cc3c(nn2)-c2ccccc2C3=O)cc1 | 7.1µM* | -8% | 25* | -10% | 22* | 10µM*
CCCCNC(=O)O[C@H]1C[C@@H]2CCN3C(=O)CCC(C)(C)[C@H](C1)[C@H]23 | 2% | -3% | 13 | 4% | -3 | /
COC(C[C@@H](O)C[C@H](O)[C@@H](C)OCc1ccccc1)OC | 4% | 4% | 2 | -1% | -4 | /
COc1ccc(OC)c2[nH]c(=O)c(CCNS(=O)(=O)c3ccc(C)cc3)cc12 | 2% | ? | 5 | -18% | 2 | 5%
O=C(c1ccccc1)n1c(=S)nc2ccccn21 | 4.5µM* | 4% | 97* | -14% | 52* | 18µM*
COc1ccc(OC)c(CC(=O)Nc2ccc3c(c2)CCC3)c1 | 6% | 4% | 21 | -21% | 5 | /
CCOc1ccc(NS(=O)(=O)c2ccc3c(c2)CCN3C(C)=O)cc1 | -3% | 5% | 13 | 0% | -2 | /
